A short description of experiment [1]: qHTS profiling of the MIPE4 collection as inhibitors of Plasmodium falciparum (DD2) proliferation (AID 743345; call rule not given here). The settings on record: P. falciparum Dd2 in erythrocytes, SYBR Green DNA, 72 h; at 28.5 µM (top of the series) unless noted. In short, it runs like this: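 Parasite DNA was quantified by SYBR Green I fluorescence (ex 485, em 535 nm) after overnight lysis in saponin/Triton buffer at room temperature. Cultures at 0.3% parasitemia and 2.5% hematocrit were first exposed to compound for 72 h at 37 C; signals were normalised to artemisinin (0.29 uM) and vehicle wells.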

A short description of experiment [2]: qHTS for Inhibitors of the Functional Ribonucleoprotein Complex (vRNP) of Lassa (LASV) Arenavirus: LASV Primary Screen - GLuc reporter signal (AID 1347082; calls by dose curve; tested in HEK293 reporter line; further: nearly all actives have a fitted effect of over 60% in size; further: potency means the concentration at half of the fitted maximal effect; on activity change, negative = inhibition: on the % scale 0 is the no-effect control and ±100 the full control effect). In general terms: qHTS replaces the single test concentration by a dilution series.
Experiment [3] can be described thus: qHTS for Inhibitors of the Functional Ribonucleoprotein Complex (vRNP) of Lassa (LASV) Arenavirus: Viability assay - alamar blue signal for LASV Primary Screen (AID 1347083; calls by dose curve; tested in HEK293 reporter line; further: nearly all actives have a fitted effect of over 80% in size; further: potency means the concentration at half of the fitted maximal effect).
A short description of experiment [4]: qHTS for Inhibitors of the Functional Ribonucleoprotein Complex (vRNP) of Lymphocytic Choriomeningitis Arenaviruses (LCMV): Viability assay - alamar blue signal for LCMV Primary Screen (AID 1347085; calls by dose curve; tested in HEK293 reporter line; further: nearly all actives have a fitted effect of over 80% in size; further: potency means the concentration at half of the fitted maximal effect).
The target in experiment [5] is Nucleoprotein (Lymphocytic choriomeningitis virus (strain Armstrong)) (UniProt P09992). Description: qHTS for Inhibitors of the Functional Ribonucleoprotein Complex (vRNP) of Lymphocytic Choriomeningitis Arenaviruses (LCMV): LCMV Primary Screen - GLuc reporter signal (AID 1347086). Further: nearly all actives have a fitted effect of over 70% in size. Further: potency means the concentration at half of the fitted maximal effect. On activity change, negative = inhibition: on the % scale 0 is the no-effect control and ±100 the full control effect.
Sequence of Nucleoprotein (Lymphocytic choriomeningitis virus (strain Armstrong)) (P09992 whole entry, looked up): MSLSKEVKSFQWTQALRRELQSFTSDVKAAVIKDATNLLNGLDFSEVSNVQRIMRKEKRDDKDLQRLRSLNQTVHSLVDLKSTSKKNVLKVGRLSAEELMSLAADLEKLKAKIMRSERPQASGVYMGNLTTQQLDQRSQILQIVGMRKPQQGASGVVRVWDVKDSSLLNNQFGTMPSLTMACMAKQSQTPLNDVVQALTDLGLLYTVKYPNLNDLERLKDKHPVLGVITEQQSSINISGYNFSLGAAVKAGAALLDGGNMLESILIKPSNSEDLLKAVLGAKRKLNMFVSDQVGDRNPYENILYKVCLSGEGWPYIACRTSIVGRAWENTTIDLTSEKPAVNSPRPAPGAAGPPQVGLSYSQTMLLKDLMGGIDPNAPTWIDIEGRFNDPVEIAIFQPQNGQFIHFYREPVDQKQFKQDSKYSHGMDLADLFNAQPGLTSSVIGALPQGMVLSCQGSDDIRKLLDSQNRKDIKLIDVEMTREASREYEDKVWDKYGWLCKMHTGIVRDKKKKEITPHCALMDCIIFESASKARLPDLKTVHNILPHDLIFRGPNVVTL
A short description of experiment [6]: Primary qHTS to identify inhibitors of SARS-CoV-2 cell entry (AID 1645846). Further: nearly all actives have a fitted effect of over 45% in size. Further: potency means the concentration at half of the fitted maximal effect. The settings on record: activity change, negative = inhibition: at 57.1 µM (top of the series) unless noted. The gist of the method:
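Entry measured by luciferase signal 48 h after adding SARS-CoV-2-S pseudotyped MLV particles to HEK293-ACE2 cells preincubated 1 h with compounds. Normalisation: bald particles and spike particles.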

The nature of experiment [7]: Validation screen for inhibitors of Lassa infection (AID 463096). Further: on the % scale 0 is the no-effect control and ±100 the full control effect.
Experiment [8] is described as follows: Inducers of the Endoplasmic Reticulum Stress Response (ERSR) in human glioma: Validation (AID 504836; active means well fitted curve in the direction sought with a large enough effect; an effect the other way counts as inactive or inconclusive; further: 0% is about no effect). The gist of the method: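 Stably transfected U87-MG human glioma cells carrying a GRP78-based luminescent sensor were seeded at 1000 cells/well, pin-dosed with compounds and incubated 16 h. Luciferase reagent was then added, and end-point luminescence was read after 10 min at room temperature.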

A short description of experiment [9]: KB-8-5-11 P-gp reporter qHTS against the NCATS DSHEA and TCM libraries (AID 1919977; active means well fitted curve in the direction sought with a large enough effect; an effect the other way counts as inactive or inconclusive; further: 0% is about no effect). The gist of the method: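 CellTiter-Glo luminescence measured viability after ~72 h exposure (37C, 5% CO2) of KB-8-5-11 cervical adenocarcinoma cells overexpressing P-gp. Colchicine was omitted during assay. Substances were tested as titrations.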
The target in experiment [10] is Cytochrome P450 2C9 (Homo sapiens) (UniProt P11712). In words: qHTS Assay for Inhibitors and Substrates of Cytochrome P450 2C9 (AID 883; active means well fitted curve in the direction sought with a large enough effect; an effect the other way counts as inactive or inconclusive; further: on the % scale 0 is the no-effect control and ±100 the full control effect; nearly all actives have a fitted effect of over 60% in size). In short, it runs like this: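 A luminogenic readout tracked human CYP2C9 (10nM) converting deoxyluciferin (100uM, at KM) in 25mM KPO4 during 60 min at 37C with regenerated NADPH. Values normalized to 57uM sulphaphenazole as complete inhibition.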
Sequence of Cytochrome P450 2C9 (Homo sapiens) (P11712 whole entry, looked up): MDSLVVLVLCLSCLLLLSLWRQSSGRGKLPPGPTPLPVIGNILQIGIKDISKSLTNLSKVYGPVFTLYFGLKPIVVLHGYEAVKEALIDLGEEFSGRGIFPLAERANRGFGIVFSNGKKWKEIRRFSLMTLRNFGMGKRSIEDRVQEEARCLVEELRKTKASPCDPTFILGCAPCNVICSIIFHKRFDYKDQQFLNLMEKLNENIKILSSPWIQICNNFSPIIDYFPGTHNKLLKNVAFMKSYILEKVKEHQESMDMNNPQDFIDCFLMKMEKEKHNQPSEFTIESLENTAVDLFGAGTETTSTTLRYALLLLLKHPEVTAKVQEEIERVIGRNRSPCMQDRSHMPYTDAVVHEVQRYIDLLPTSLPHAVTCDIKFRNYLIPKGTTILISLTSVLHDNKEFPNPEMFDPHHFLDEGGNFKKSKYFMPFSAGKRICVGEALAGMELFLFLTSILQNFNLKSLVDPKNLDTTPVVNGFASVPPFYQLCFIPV

Experiment [11] deals with Cytochrome P450 3A4 (Homo sapiens) (UniProt P08684). Description: qHTS Assay for Activators of Cytochrome P450 3A4 (AID 885; active means well fitted curve in the direction sought with a large enough effect; an effect the other way counts as inactive or inconclusive; further: nearly all actives have a fitted effect of over 65% in size). The gist of the method: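 Luminescent readout of luciferin formed from 25 uM Luciferin-PPXE (KM level) by 20 nM CYP3A4 in 200 mM KPO4, with 60 min NADPH-driven reaction at room temperature after 10 min compound exposure. Ketoconazole (57 uM) defined 100% inhibition.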
Sequence of Cytochrome P450 3A4 (Homo sapiens) (P08684 whole entry, looked up): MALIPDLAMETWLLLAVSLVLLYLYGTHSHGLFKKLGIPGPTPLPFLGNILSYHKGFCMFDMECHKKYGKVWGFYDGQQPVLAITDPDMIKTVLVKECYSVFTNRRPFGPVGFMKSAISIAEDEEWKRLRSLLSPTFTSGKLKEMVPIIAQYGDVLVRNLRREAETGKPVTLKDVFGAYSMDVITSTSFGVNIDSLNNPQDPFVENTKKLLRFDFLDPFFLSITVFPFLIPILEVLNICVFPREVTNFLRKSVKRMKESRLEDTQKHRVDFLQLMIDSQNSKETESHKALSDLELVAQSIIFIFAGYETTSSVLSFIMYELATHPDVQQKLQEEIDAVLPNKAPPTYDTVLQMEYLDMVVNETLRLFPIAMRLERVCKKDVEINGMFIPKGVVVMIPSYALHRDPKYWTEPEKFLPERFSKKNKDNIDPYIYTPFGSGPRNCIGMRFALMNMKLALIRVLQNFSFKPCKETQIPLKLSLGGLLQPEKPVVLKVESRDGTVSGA

The target of experiment [12] is Cytochrome P450 2D6 (Homo sapiens) (UniProt P10635). In words: qHTS Assay for Inhibitors and Substrates of Cytochrome P450 2D6 (AID 891; active means well fitted curve in the direction sought with a large enough effect; an effect the other way counts as inactive or inconclusive;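 further: luciferin methyl ether substrate demethylated by CYP2D6 with NADPH regeneration; on the % scale 0 is the no-effect control and ±100 the full control effect; nearly all actives have a fitted effect of over 60% in size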). The gist of the method: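 Luminescent read-out of luciferin formed by 5 nM human CYP2D6 demethylating 30 uM Luciferin-ME EGE (Km level) over 60 min at room temperature after NADPH regeneration addition. Data normalized to full inhibition by 1.43 uM quinidine.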
Sequence of Cytochrome P450 2D6 (Homo sapiens) (P10635 whole entry, looked up): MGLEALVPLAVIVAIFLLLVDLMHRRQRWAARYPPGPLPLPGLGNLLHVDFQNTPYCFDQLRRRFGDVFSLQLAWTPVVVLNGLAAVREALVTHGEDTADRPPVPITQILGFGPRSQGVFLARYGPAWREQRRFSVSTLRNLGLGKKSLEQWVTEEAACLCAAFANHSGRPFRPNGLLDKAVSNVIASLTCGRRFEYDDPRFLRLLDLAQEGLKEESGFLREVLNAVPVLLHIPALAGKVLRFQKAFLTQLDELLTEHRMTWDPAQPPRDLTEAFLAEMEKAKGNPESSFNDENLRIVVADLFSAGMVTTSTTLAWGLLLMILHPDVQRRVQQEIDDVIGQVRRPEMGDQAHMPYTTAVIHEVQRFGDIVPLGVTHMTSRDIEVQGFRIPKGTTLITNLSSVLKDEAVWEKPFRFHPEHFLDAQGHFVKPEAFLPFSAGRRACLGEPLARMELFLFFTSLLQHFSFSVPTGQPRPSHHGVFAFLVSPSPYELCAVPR

Experiment [13] addresses Alpha-galactosidase (Coffea arabica) (UniProt Q42656). In words: Counterscreen for Glucocerebrosidase Inhibitors: qHTS Assay for Coffee Bean alpha-Galactosidase at pH 4.5 (AID 957; active means well fitted curve in the direction sought with a large enough effect; an effect the other way counts as inactive or inconclusive;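 further: plate controls were enzyme alone for no effect and no enzyme for full effect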). In short, it runs like this:
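Quantitative HTS of compounds (0.7 nM to 77 uM) against coffee bean alpha-galactosidase at pH 4.5, measuring 4-methylumbelliferone fluorescence released from 80 uM substrate.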

Experiment [14] shares this target. In words: Counterscreen for Glucocerebrosidase Inhibitors: qHTS Assay for Coffee Bean alpha-Galactosidase at pH 5.9 (AID 998; active means well fitted curve in the direction sought with a large enough effect; an effect the other way counts as inactive or inconclusive;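 further: plate controls were uninhibited enzyme for no effect and no-enzyme basal signal for full effect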). The gist of the method: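 In 50 mM citric acid pH 5.9 with 0.005% Tween-20, coffee bean enzyme hydrolyses 80 uM 4-MU alpha-D-galactopyranoside over 20 min at RT. Activity is normalized to controls; AC50 comes from Hill-modelled concentration-response data.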
Background: A counterscreen serves to expose hits that act by an unwanted route or on another target.

A short description of experiment [15]: qHTS for differential inhibitors of proliferation of Plasmodium falciparum line W2 (AID 1883; active means well fitted curve in the direction sought with a large enough effect; an effect the other way counts as inactive or inconclusive;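 further: potency means the concentration at half of the fitted maximal effect; parasites grown with compound for 72 h before lysis and staining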). Conditions: Potency: Plasmodium falciparum W2 proliferation inhibition.
Experiment [16] concerns the target Ferritin light chain (Equus caballus) (UniProt P02791). In words: qHTS Validation Assay for Identification of Novel General Anesthetics (AID 2323; active means well fitted curve in the direction sought with a large enough effect; an effect the other way counts as inactive or inconclusive; further: on the % scale 0 is the no-effect control and ±100 the full control effect). In short, it runs like this: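 Competitive displacement of the profluorescent anesthetic 1-AMA (50% saturated, PBS) from 10 uM apoferritin, 10 min, room temperature. Activity is normalized 380/535 nm fluorescence; concentration-response fitted with a four-parameter Hill equation.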

The nature of experiment [17]: Cytometry Cell-Based qHTS for Inhibitors of the mTORC1 Signaling Pathway in MEF cells (AID 2668; active means well fitted curve in the direction sought with a large enough effect; an effect the other way counts as inactive or inconclusive; further: potency means the concentration at half of the fitted maximal effect). In short, it runs like this:
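Phospho-rpS6 (Ser235/236) immunofluorescence over PI signal, scored as % positive cells using thresholds from 7.5 nM rapamycin and DMSO wells, after 24 h compound exposure of WT-Tsc2-rescued Tsc2-/-, p53-/- MEFs. PI cell count recorded for viability.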

Experiment [18] addresses M-phase phosphoprotein 8 (Homo sapiens) (UniProt Q99549). In words: qHTS Validation Assay for Inhibitors for MPP8 Chromodomain Interactions with Methylated Histone Tails (AID 488949; active means well fitted curve in the direction sought with a large enough effect; an effect the other way counts as inactive or inconclusive; further: nearly all actives have a fitted effect of over 55% in size; further: potency means the concentration at half of the fitted maximal effect). The gist of the method: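 AlphaScreen proximity signal from streptavidin donor and Ni-chelate acceptor beads (10 ug/mL each) reported binding of MPP8 to trimethyl-K9 H3(1-18) peptide, both at 50 nM. The complex formed 30 min before a 30 min compound exposure at room temperature, in PBS pH 7.4.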

Experiment [19] addresses D(1A) dopamine receptor (Homo sapiens) (UniProt P21728). In words: HTS Assay for Allosteric Agonists of the Human D1 Dopamine Receptor: Primary Screen for Potentiators (AID 488982; active means well fitted curve in the direction sought with a large enough effect; an effect the other way counts as inactive or inconclusive; further: potency means the concentration at half of the fitted maximal effect). In short, it runs like this:
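Tetracycline-induced HEK293 T-REx cells force-coupled to calcium signalling were incubated overnight at 30 C and dye-loaded at room temperature. Calcium flux over 180 s after compound addition flagged agonists; a further 180 s read after EC20 dopamine flagged potentiators.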

Experiment [20] is described as follows: Nrf2 qHTS screen for inhibitors: Validation (AID 493153; active means well fitted inhibition curve with a large enough effect in the main read-out, with a control signal flat, not every such curve was filed as active;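 on activity change, negative = inhibition: A549 cells with ARE-driven firefly luciferase reporter reporting Nrf2 activity; % of control where 0% means no effect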). Conditions: Potency: luciferase luminescence; viability change: measured here: cytotoxicity max response. In short, it runs like this:
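In this counterscreened reporter format, each well gives two signals: CellTiter-Fluor fluorescence for cytotoxicity and ARE-luciferase luminescence for Nrf2 function. A549 ARE_Fluc cells in 5% FBS OPTI-MEM were exposed to compound titrations for 18-24 h.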

In experiment [21] the target is DNA dC->dU-editing enzyme APOBEC-3G (Homo sapiens) (UniProt Q9HC16). In words: qHTS for inhibitors of Vif-A3G interactions: Validation (AID 588379; active means well fitted curve in the direction sought with a large enough effect; an effect the other way counts as inactive or inconclusive; further: potency means the concentration at half of the fitted maximal effect). The gist of the method: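 Yellow fluorescence (Ex 488, Em 500-530) of Vif-coexpressing HeLa A3G-eYFP cells, scanned by Acumen cytometer, reports blocked A3G degradation. Cells plated at 700/well overnight at 37 deg C before compound addition, then a further overnight compound incubation at 37 deg C.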
Sequence of DNA dC->dU-editing enzyme APOBEC-3G (Homo sapiens) (Q9HC16 whole entry, looked up): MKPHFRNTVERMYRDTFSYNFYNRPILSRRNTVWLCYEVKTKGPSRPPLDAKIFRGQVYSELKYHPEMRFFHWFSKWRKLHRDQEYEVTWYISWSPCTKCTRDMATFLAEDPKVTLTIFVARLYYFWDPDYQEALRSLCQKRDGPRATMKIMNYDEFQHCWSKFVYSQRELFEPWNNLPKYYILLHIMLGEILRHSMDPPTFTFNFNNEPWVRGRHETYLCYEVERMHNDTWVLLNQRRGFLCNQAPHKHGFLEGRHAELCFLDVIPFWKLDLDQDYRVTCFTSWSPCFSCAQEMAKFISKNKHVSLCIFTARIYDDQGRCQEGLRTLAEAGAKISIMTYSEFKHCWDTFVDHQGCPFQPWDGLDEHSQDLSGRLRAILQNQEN

The target in experiment [22] is Arylsulfatase A (Homo sapiens) (UniProt P15289). Description: qHTS screen for enhancers of Arylsulfatase A (ASA1): LOPAC Validation Assay (AID 720538; active means well fitted curve in the direction sought with a large enough effect; an effect the other way counts as inactive or inconclusive). In short, it runs like this: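 Enhancer assay in patient-derived MLD fibroblasts carrying ASA-I179S: 48 h compound exposure at 37 C, then 14 h room-temperature pNCS turnover (0.5 mM final) in lysis buffer. Read by fluorescence at 525/598 nm after NaOH stop.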
Sequence of Arylsulfatase A (Homo sapiens) (P15289 whole entry, looked up): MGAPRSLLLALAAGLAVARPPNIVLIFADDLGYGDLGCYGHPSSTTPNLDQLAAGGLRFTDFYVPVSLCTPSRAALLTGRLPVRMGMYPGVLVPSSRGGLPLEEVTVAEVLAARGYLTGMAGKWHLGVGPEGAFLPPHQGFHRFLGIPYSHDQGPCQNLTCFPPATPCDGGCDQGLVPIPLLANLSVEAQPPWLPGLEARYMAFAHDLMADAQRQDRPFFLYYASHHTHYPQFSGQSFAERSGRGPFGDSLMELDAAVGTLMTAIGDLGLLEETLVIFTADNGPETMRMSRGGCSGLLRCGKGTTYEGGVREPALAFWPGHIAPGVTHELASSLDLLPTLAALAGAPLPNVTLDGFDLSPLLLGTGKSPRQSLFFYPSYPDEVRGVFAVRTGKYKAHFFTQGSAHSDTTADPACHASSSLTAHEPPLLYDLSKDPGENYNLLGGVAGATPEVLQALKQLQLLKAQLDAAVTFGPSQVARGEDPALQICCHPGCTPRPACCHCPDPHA

Inconclusive results are not listed. More than one record can exist for a structure, and the calls need not agree. Calls of active or inactive are those of the source. Unless noted, the call rests on the fitted dose curve.

Sequence of M-phase phosphoprotein 8 (Homo sapiens) (Q99549 whole entry, looked up): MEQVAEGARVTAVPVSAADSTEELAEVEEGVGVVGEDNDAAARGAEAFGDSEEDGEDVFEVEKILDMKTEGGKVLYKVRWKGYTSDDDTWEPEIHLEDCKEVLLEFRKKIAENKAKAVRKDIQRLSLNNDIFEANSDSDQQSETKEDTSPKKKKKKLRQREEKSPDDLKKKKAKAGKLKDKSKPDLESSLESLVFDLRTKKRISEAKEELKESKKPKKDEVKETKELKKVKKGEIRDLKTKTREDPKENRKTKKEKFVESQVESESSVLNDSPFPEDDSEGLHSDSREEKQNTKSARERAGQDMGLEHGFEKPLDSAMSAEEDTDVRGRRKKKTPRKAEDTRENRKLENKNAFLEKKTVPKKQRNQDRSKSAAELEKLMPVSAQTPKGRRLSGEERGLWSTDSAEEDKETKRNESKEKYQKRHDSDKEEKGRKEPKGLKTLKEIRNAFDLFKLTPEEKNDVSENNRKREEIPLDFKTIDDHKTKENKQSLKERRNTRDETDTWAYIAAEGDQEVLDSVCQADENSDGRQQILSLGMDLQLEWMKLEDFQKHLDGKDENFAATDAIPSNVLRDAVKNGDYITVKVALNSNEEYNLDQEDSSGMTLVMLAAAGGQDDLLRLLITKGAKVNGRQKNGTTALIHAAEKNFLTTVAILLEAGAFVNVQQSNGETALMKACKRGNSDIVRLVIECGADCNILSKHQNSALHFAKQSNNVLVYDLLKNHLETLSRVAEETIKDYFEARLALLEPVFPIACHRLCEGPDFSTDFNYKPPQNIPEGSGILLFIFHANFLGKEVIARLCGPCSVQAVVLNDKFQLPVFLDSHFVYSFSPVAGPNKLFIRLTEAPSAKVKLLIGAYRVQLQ
Sequence of Alpha-galactosidase (Coffea arabica) (Q42656 whole entry, looked up): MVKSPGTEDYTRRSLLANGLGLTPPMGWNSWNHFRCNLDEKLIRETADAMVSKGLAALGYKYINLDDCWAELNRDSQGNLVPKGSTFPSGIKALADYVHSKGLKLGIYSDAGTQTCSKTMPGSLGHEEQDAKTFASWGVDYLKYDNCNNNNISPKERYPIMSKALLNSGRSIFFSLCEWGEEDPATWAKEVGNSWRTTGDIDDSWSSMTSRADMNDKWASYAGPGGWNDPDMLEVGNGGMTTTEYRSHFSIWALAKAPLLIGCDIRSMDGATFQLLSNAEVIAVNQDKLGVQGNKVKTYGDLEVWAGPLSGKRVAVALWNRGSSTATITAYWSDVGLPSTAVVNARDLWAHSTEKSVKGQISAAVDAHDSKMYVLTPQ
Sequence of D(1A) dopamine receptor (Homo sapiens) (P21728 whole entry, looked up): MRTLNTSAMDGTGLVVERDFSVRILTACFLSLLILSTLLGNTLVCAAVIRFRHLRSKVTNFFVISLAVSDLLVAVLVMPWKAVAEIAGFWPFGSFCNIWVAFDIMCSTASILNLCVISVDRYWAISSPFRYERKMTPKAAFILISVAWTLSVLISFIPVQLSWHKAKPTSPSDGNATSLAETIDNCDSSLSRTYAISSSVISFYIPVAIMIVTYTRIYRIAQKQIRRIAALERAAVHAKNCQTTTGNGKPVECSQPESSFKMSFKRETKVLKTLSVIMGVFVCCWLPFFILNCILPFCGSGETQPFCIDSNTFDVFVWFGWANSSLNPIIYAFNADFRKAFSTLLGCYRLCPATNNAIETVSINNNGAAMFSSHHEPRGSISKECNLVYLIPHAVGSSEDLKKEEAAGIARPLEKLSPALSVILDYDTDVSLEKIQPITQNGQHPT
Sequence of Ferritin light chain (Equus caballus) (P02791 2-175 limits assumed): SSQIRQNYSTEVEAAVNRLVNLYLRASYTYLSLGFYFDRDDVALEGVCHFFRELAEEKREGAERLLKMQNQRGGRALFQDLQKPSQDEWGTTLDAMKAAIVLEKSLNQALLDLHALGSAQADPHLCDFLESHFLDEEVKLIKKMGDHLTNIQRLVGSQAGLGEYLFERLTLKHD

Turning to `CC[C@H](CC#N)OC(=O)N[C@@H](C)c1cccc(NC(=O)Nc2ccc(-c3cnco3)c(OC)c2)c1`, the parasite growth remaining, % of DMSO control (lower = more inhibition) in [1] was found to be 66.9%. The Potency in experiment [2] was 1530 nM (active); in experiment [3] it was 769 nM (active); in [4], 968 nM (active); in experiment [5], 769 nM (active). For the same compound, the activity change, negative = inhibition in experiment [6] was -97.5%.
In the case of `Cc1cc(CN2CCN(c3c(Br)cnc4nc(-c5ccc(N6CCN(C)CC6)cc5)[nH]c34)CC2)no1`, the Potency entry in experiment [2], in experiment [3], in [4] and in experiment [5] was “inactive” each time. Besides, the Potency in experiment [6] is 3160 nM (active).
In the case of `Oc1cc(O)cc(/C=C/c2ccc(O)c(O)c2)c1`, the Potency entry in experiment [7], in experiment [2], in experiment [3], in experiment [4] and in experiment [5] was “inactive” throughout. The call in experiment [8] was inactive. For the same compound, the activity change, negative = inhibition in experiment [6] is -97.4%.
With `CC1=CCC(O)(C(C)C)CC1` (stereo not drawn), the Potency result in [2], in experiment [3], in [4] and in experiment [5] was “inactive” in each case. For the same compound, the result in experiment [9] was inactive.
Turning to `Cn1cnc(-c2cc3nccc(Oc4ccc(NC(=S)NC(=O)Cc5ccccc5)cc4F)c3s2)c1`, the Potency result in [2], in [3], in [4] and in [5] was “inactive” throughout. Further, the Potency in experiment [6] is 8910 nM (active).
`CNC(=O)c1ccc(C)c(-n2c(C)cc(OCc3ccc(F)cc3F)c(Br)c2=O)c1`: the Potency entry in experiment [2], in [3], in [4] and in experiment [5] was “inactive” throughout. The Potency in experiment [6] was 22400 nM (active).
`Cc1nc(N)ncc1-c1nc(N2CCOCC2)c2sc(C(C)(C)O)cc2n1`: the Potency in experiment [2] was 1530 nM (active); in [3] it was 863 nM (active); in experiment [4] it was 1090 nM (active); in experiment [5] it was 1720 nM (active); in experiment [6], 7940 nM (active).
In the case of `Nc1nc2ccc(Cl)cc2c2nc(-c3ccco3)nn12`, the Potency result in experiment [10], in experiment [11], in [12], in [7], in experiment [20] and in [22] was “inactive” in each case. Besides, the Potency entry in [2], in experiment [3], in experiment [4] and in [5] was “inactive” each time. Moreover, the compound was called inactive in experiment [13], in experiment [14], in experiment [16] and in experiment [8]. For the same compound, the Potency in experiment [15] was 11200 nM (active); in [17], 5850 nM (active); in experiment [18] it was 50.1 µM (active) and inactive; in experiment [19], 1300 nM (active); in experiment [21], 596 nM (active). The viability change in experiment [20] is 11.1%.

The record behind these values is PubChem BioAssay (NCATS).
